Pf growth 48h: inhibits P. falciparum growth in the first generation, 48 h. AID 504832. Potency, µM (series often up to 28.7 µM), most hits filed as inhibitors. P. falciparum luciferase growth in erythrocytes, 48 h. hit rate 5.9% among 310,000
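Growth was read as firefly luciferase luminescence after a 48 h, 37 C, 5% CO2 exposure of compounds to reporter-bearing P. falciparum cultures (0.1% parasitemia, 2% hematocrit final) in Albumax-supplemented RPMI 1640.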
Shiga inhibitor: blocks Shiga toxin action in Vero cells | Vero cells, Shiga toxin protein synthesis inhibition reporter | inhibition, % at 38.7 µM | hit rate 9.2% among 290,000; in the data active = inhibition mostly above about 28%, no sharp cut-off; inactive = mostly below about 43%
CHX counter: counter-screen hit for Shiga toxin inhibitors, cycloheximide. cell reporter, cycloheximide protein synthesis inhibition counterscreen. max response, %. hit rate 12% among 300,000. AID 2314; in the data active = max response mostly above about 13%, no sharp cut-off; inactive = mostly below about 14%; note: read at 38.3 µM for the half of the compounds with a filed dose
Pf growth 96h: inhibits malaria parasite growth, 96 h; hit rate 6.9% among 320,000; Potency, µM (highest dose often 28.7 µM), most hits filed as inhibitors; P. falciparum luciferase reporter growth, 96 h; AID 504834
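Erythrocytes infected with luciferase-expressing P. falciparum were dispensed at 2% hematocrit and 0.05% parasitemia (final), then incubated with compounds 96 hours at 37 C in 5% CO2. Luminescence after detection reagent addition reported growth.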
HCV inhibitor: blocks hepatitis C virus; Huh7.5.1 HCVcc-Cre infection, luciferase reporter, 44 h; Potency, µM (series often up to 41.8 µM), hits mostly inhibitors; hit rate 3.4% among 340,000
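Luciferase read-out (15 sec integration) after a 15 min room-temperature substrate step quantifies HCVcc-Cre infection. Cells, 1,000 per well, had compound added 4 h post-plating, then virus at ~0.5 moi, and were cultured 44 h.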
AMA1 RON2 block: disrupts binding of P. falciparum AMA1 to RON2; AlphaScreen AMA1-biotinylated RON2 peptide binding; Potency, µM (doses to about 58.2 µM), most hits filed as inhibitors; hit rate 0.2% among 360,000; AID 720542; note: nearly all actives have a fitted effect of over 45% in size
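AMA1 (3D7) with his tag at 25 nM final met compounds first, then biotinylated RON2 peptide at 25 nM; detection used donor plus acceptor beads, 10 µg/mL apiece, read by AlphaScreen after 30 min at room temperature.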
Hits are given with their value; [ ] = dose if it differs, or a comment. A selection: hits, their analogues and other compounds. The true share with any hit is near 21%. Unless noted, calls come from the whole dose curve; as a rule, active = well fitted curve in the direction sought with a large enough effect; inconclusive = small, poorly fitted or top-dose-only effect, or another doubt; inactive = no such curve, though single readings can be large; an effect the other way counts as inactive or inconclusive.

For O=C(c1cc2ccccc2c(=O)o1)N1CCCCCC1 the results were Pf growth 48h inactive, Shiga inhibitor 141.4, CHX counter 71.3, Pf growth 96h inactive, HCV inhibitor inactive and AMA1 RON2 block inactive.
`O=C(NC1CCCC1)C(c1cccs1)N(C(=O)c1csnn1)c1ccccc1F` (configuration not stated) gave Pf growth 48h inactive, Shiga inhibitor inactive, CHX counter inactive, Pf growth 96h inconclusive, HCV inhibitor inactive and AMA1 RON2 block inactive.
Screening COC(=O)c1ccc(CN2C(=O)C(C)N(C(=O)c3c(F)cccc3F)c3ccccc32)cc1 (configuration not stated) returned Pf growth 48h inconclusive, Shiga inhibitor inactive, CHX counter inactive, Pf growth 96h inconclusive, HCV inhibitor inconclusive and AMA1 RON2 block inactive.
For c1ccc(CN2c3ccccc3-c3nc4ccccc4n3C2c2ccccn2)cc1 (configuration not stated) the results were Pf growth 48h 7.4µM, Shiga inhibitor inactive, CHX counter inactive, Pf growth 96h 4.1µM, HCV inhibitor inactive and AMA1 RON2 block inactive.
For CCCC(=O)N1CCN(c2ccc(C(=O)c3ccc(OC)c(Br)c3)cc2F)CC1 the results were Pf growth 48h inactive, Shiga inhibitor inactive, CHX counter inactive and Pf growth 96h inactive.
Screening Fc1ccc(-c2csc(N3CCSCC3)n2)cc1 returned Pf growth 48h inactive, Shiga inhibitor 98, CHX counter 32, Pf growth 96h inactive, HCV inhibitor inconclusive and AMA1 RON2 block inconclusive.
N#Cc1c(-c2ccc(F)cc2)ccnc1N1CCOCC1 was read as Pf growth 48h inconclusive, Shiga inhibitor inactive, CHX counter 18.5, Pf growth 96h inconclusive, HCV inhibitor inactive and AMA1 RON2 block inactive.
CC1CCCCC1NC(=O)CN1CCC(NC(=O)C(C)(C)C)CC1 (configuration not stated) was read as AMA1 RON2 block inactive.
`CC(c1cc2ccccc2s1)N(O)C(N)=O` (configuration not stated) gave Pf growth 48h inactive, Shiga inhibitor inactive, CHX counter inactive and Pf growth 96h 0.38µM.
COc1ccc(NC(=O)C2CCCN2c2ccc(OC)c(OC)c2)cc1OC (configuration not stated) was read as Pf growth 48h 10µM, Shiga inhibitor inactive, CHX counter inactive, Pf growth 96h inactive, HCV inhibitor inactive and AMA1 RON2 block inactive.
For Cc1nn(C)c(C)c1S(=O)(=O)N(CC(=O)Nc1ccccn1)c1ccc(C(C)C)cc1 the results were Pf growth 48h inactive, Shiga inhibitor inactive, CHX counter inactive, Pf growth 96h inconclusive, HCV inhibitor inconclusive and AMA1 RON2 block inactive.
`C[C@H](CO)N1C[C@H](C)[C@@H](CN(C)Cc2ccc(-c3ccccc3)cc2)OCc2cnnn2CCCC1=O` gave AMA1 RON2 block inactive.
`CCOC(=O)c1ccc2[nH]c3c(c2c1)CCCCC3=O` gave Pf growth 48h inconclusive, Shiga inhibitor 50.0, CHX counter 15.0, Pf growth 96h inactive[5.75 µM], HCV inhibitor inconclusive and AMA1 RON2 block inactive.
`Cc1ccc(S(=O)(=O)N(C)CC(=O)OCC(=O)NC(=O)Nc2ccc3c(c2)OCCO3)cc1` gave Pf growth 48h inactive, Shiga inhibitor 68, CHX counter 55, Pf growth 96h inactive, HCV inhibitor inactive and AMA1 RON2 block inactive.
`O=C1NC(=O)c2cc3ccccc3cc21` gave Pf growth 48h inactive, Pf growth 96h inactive, HCV inhibitor inactive and AMA1 RON2 block inactive.
CCOc1ccccc1NC(=O)NC1CCN(CC(=O)Nc2ccc3c(c2)OCCO3)CC1 was read as Pf growth 48h inactive, Shiga inhibitor inactive, CHX counter inactive, Pf growth 96h inconclusive, HCV inhibitor inconclusive and AMA1 RON2 block inactive.
Screening CCn1cc(C(=O)NNC(=O)c2ccc(Cl)cc2)c(=O)c2ccc(C)nc21 returned Pf growth 48h inactive, Shiga inhibitor inactive, CHX counter inactive and Pf growth 96h inactive.
COc1ccc(CN(CCC(c2ccccc2)c2ccco2)C(=O)c2ccco2)cc1 (configuration not stated) was read as Pf growth 48h inactive, Shiga inhibitor inactive, CHX counter inactive, Pf growth 96h 11.7µM, HCV inhibitor inactive and AMA1 RON2 block inactive.
O=C(O)CCC(=O)N1N=C(c2ccc(Br)cc2)CC1c1ccc(Br)cc1 (configuration not stated) was read as Pf growth 48h inactive, Shiga inhibitor inactive, CHX counter inactive, Pf growth 96h inconclusive, HCV inhibitor inactive and AMA1 RON2 block inactive.
`COc1ccc(-c2ccc(SCC(=O)NCC3CCCO3)nn2)cc1OC` (configuration not stated) gave Pf growth 48h inactive, Shiga inhibitor inactive, CHX counter 21, Pf growth 96h inactive, HCV inhibitor inactive and AMA1 RON2 block inactive.
Cc1ccc(C(=O)Sc2cccccc2=O)cc1 was read as Pf growth 48h 4.1µM, Shiga inhibitor 135, CHX counter 78, Pf growth 96h 2.9µM, HCV inhibitor inactive and AMA1 RON2 block inactive.
Screening O=c1c2ccccc2cnn1-c1ccc(Br)cc1 returned Pf growth 48h inactive, Shiga inhibitor 65, CHX counter 57, Pf growth 96h inactive, HCV inhibitor inactive and AMA1 RON2 block inactive.
O=S1(=O)CC2NC(=S)N(c3cccc(Br)c3)C2C1 (configuration not stated) was read as Pf growth 48h inactive, Shiga inhibitor inactive, CHX counter inactive, Pf growth 96h inactive, HCV inhibitor inactive and AMA1 RON2 block inactive.
`O=C(Nc1ccncc1Cl)c1ccncc1` gave Pf growth 48h inactive, Shiga inhibitor inactive, CHX counter inactive, Pf growth 96h inactive, HCV inhibitor inactive and AMA1 RON2 block inactive.
`Cc1nn(-c2ccccc2)c(Cl)c1/C=N/NC(N)=O` gave Pf growth 48h inactive, Shiga inhibitor 33, CHX counter 27, Pf growth 96h inactive, HCV inhibitor inactive and AMA1 RON2 block inactive.
Cc1onc(-c2ccccc2)c1C(O)c1ccc(F)cc1 (configuration not stated) was read as Pf growth 48h inactive, Shiga inhibitor inactive, CHX counter inactive, Pf growth 96h inactive, HCV inhibitor inactive and AMA1 RON2 block inactive.
COc1cccc(C(=O)N(C)CC(=O)Nc2ccc(F)c(F)c2F)c1 was read as Pf growth 48h inactive[0.00184 µM], Shiga inhibitor inactive, CHX counter inactive, Pf growth 96h inactive, HCV inhibitor inactive and AMA1 RON2 block inactive.
`CN(Cc1ccccc1)C(=O)c1cccc(NC(=O)Cc2ccc(NC(=O)C3CCCN(C(=O)CCc4ccccc4)C3)cc2)c1` (configuration not stated) gave HCV inhibitor inactive[8.37 µM] and AMA1 RON2 block inactive.
Screening CCOc1ccccc1NC(=O)C1CCC(=O)N1S(=O)(=O)c1ccc(C)cc1 (configuration not stated) returned Pf growth 48h inactive, Shiga inhibitor inactive, CHX counter inactive, Pf growth 96h inactive, HCV inhibitor inactive and AMA1 RON2 block inactive.
Screening CCCNC(=O)C1(C)CCCN(C(=O)CN2C(=O)c3ccccc3C2=O)C1 (configuration not stated) returned AMA1 RON2 block inactive.
`Oc1ccccc1CNc1ccc(OC(F)(F)F)cc1` gave Pf growth 48h inconclusive, Shiga inhibitor 55, CHX counter 35, Pf growth 96h inconclusive, HCV inhibitor inconclusive and AMA1 RON2 block inactive.
Cc1c(Cc2ccccc2)c(=O)oc2c(C)c(OC(C)C(=O)NCC3CCC(C(=O)O)CC3)ccc12 (configuration not stated) was read as Pf growth 48h inconclusive, Shiga inhibitor inactive, CHX counter inactive, Pf growth 96h 13µM, HCV inhibitor inactive and AMA1 RON2 block inactive.
